Assay [1] can be described thus: IUF_NPC2c_oligodendrocyte_migration_120hr: Leibniz Research Institute for Environmental Medicine (IUF) 120-hour Neural Progenitor Cell Migration Assay for Oligodendrocyte Migration (NPC2c) (AID 2284297). As to the method:
IUF_NPC2-5 is a cell-based, multiplexed assay that uses hNPC, a human primary neural progenitor cells, with measurements taken at 72 or 120 hours after chemical dosing in a 96-well plate. Human neural progenitor cells (hNPC) are generated from human fetal brain cortex at gestational week (GW) 16-19. In the neural progenitor cell migration and differentiation assay (NPC2-5), hNPCs grown as spheres are plated on an extracellular matrix and migrate and differentiate out of the sphere core. The processes radial glia migration, neuronal and oligodendrocyte migration as well as neuronal differentiation, neuronal morphology and oligodendrocyte differentiation are studied using automated phase contrast imaging and automated fluorescence imaging in combination with high content image analysis. In parallel, the cell viability is assessed using an alamar blue viability assay and the cytotoxicity using a lactate dehydrogenase dependent membrane integrity assay.IUF_NPC2b_oligodendrocyte_migration_120hr is one of 12 assay components measured from the IUF_NPC2-5 assay. Oligodendrocyte migration distance at 120 hr is the mean distance of all oligodendrocytes from the edge of the sphere core to each individual oligodendrocyte (see IUF_NPC5_oligodendrocyte_differentiation_120hr). Oligodendrocyte migration is normalized to radial glia migration distance at 120 hr.Data from the IUF_NPC2c_oligodendrocyte_migration_120hr component was analyzed at the endpoint IUF_NPC2c_oligodendrocyte_migration_120hr in the positive analysis fitting direction relative to DMSO as the negative control and baseline of activity. Using a type of migration reporter, gain or loss-of-signal activity can be used to understand developmental effects.
(§1) Culture protocol: After the cell expansion period the cells are cultured for up to four weeks in which they are passaged every week as described in 3.6. Between one to three days after passaging spheres at a size of 0.3 mm are picked for the test method. For the assessment of neural progenitor cell migration and differentiation, the spheres are plated on poly-D-lysine/laminin coated 96-well flat bottom plates in differentiation medium (N2) to initiate migration and differentiation. Thereby one 0.3 mm big sphere is plated in the middle of a well. The differentiation medium consists of DMEM and Ham's F12 at a ratio of 3 to 1 supplemented with 1% N2 and 1% penicillin and streptomycin. Within 5 days NPCs radially migrate out of the sphere core and differentiate into radial glia cells (nestin positive), neurons (TUBB3 positive), oligodendrocytes (O4 positive) and astrocytes (GFAP positive). Cultivation during the test method is performed at 37C and 5% CO2 at a ph of 7.2-7.6.Exposure: 0.3 mm big hNPC are plated in the already prepared test conditions. Exposure starts at day 0 of differentiation and is continued over five days of differentiation until the experiment is terminated. Cells are fed with fresh medium at day 3 of differentiation. Therefore, half of the test condition solution (e.g. solvent control or compound dilution) is replaced by freshly prepared test condition solution.Test Method: Migration distance and cytotoxicity is determined after 72 hours based on brightfield images of each well. The assay is terminated by the assessment of cell viability and cytotoxicity as well as cell fixation after 120 h. Immunocytochemistry is performed for Hoechst positive nuclei, TUBB3 positive neurons and O4 positive oligodendrocytes. On the ICC images, migration after 120 hours, neuronal and oligodendrocyte number, neuronal morphology and neuron/oligodendrocyte specific migration is assessed. immunocytochemical staining (ICC) generates an image for each sphere. The plates are scanned using an automated high content imaging device and all nuclei and their positions are determined automatically based on their intensity and size. Images are imported to the Omnisphero software to run the image analysis that measures the following endpoints. […]

The nature of assay [2]: IUF_NPC2a_radial_glia_migration_120hr: Leibniz Research Institute for Environmental Medicine (IUF) 120-hour Neural Progenitor Cell Migration Assay for Radial Glia Migration (NPC2a) (AID 2284298). Summed up: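 Hoechst-stained nuclei imaged at 120 h; algorithm maps sphere core by densest nuclei, sets migration edge at density threshold, gives radial glia migration distance (um) per well vs DMSO. hNPC spheres (0.3 mm), PDL/laminin, DMEM/F12 3:1 + 1% N2.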

A short description of assay [3]: IUF_NPC2a_radial_glia_migration_72hr: Leibniz Research Institute for Environmental Medicine (IUF) 72-hour Neural Progenitor Cell Migration Assay for Radial Glia Migration (NPC2a) (AID 2284299). In a few lines:
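Migration out of plated human neural progenitor spheres is scored at 72 h as the distance in um from the sphere core edge to the edge of the migration area. Values are the mean of four manual measurements per well, normalised to DMSO.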

Assay [4] is described as follows: IUF_NPC2b_neuronal_migration_120hr: Leibniz Research Institute for Environmental Medicine (IUF) 120-hour Neural Progenitor Cell Migration Assay for Neuron Migration (NPC2b) (AID 2284300). Summed up: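 hNPC spheres, PDL/laminin, DMEM:F12 3:1 + 1% N2, 37C/5% CO2; 7 concentrations + solvent control (DMSO ≤0.1%), 5 d exposure, half-feed day 3. Fix 120 h, TUBB3 ICC, HCI: mean neuron migration distance ÷ glia distance.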

Assay [5] in a line: IUF_NPC3_neuronal_differentiation_120hr: Leibniz Research Institute for Environmental Medicine (IUF) 120-hour Neuronal Differentiation Assay (NPC3) (AID 2284301). Summed up: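 Human fetal (GW 16-19) neural progenitor spheres (0.3 mm) plated on poly-D-lysine/laminin in N2 differentiation medium, exposed 120 h at 37C with half-medium renewal day 3; 7 concentrations. TUBB3+ cells as % of Hoechst nuclei, CNN-identified; DMSO baseline.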

A short description of assay [6]: IUF_NPC4_neurite_length_120hr: Leibniz Research Institute for Environmental Medicine (IUF) 120-hour Neuronal Morphology Assay for Neurite Length (NPC4) (AID 2284302). The protocol: IUF_NPC2-5 is a cell-based, multiplexed assay that uses hNPC, a human primary neural progenitor cells, with measurements taken at 72 or 120 hours after chemical dosing in a 96-well plate. Human neural progenitor cells (hNPC) are generated from human fetal brain cortex at gestational week (GW) 16-19. In the neural progenitor cell migration and differentiation assay (NPC2-5), hNPCs grown as spheres are plated on an extracellular matrix and migrate and differentiate out of the sphere core. The processes radial glia migration, neuronal and oligodendrocyte migration as well as neuronal differentiation, neuronal morphology and oligodendrocyte differentiation are studied using automated phase contrast imaging and automated fluorescence imaging in combination with high content image analysis. In parallel, the cell viability is assessed using an alamar blue viability assay and the cytotoxicity using a lactate dehydrogenase dependent membrane integrity assay.IUF_NPC4_neurite_length_120hr is one of 12 assay components measured from the IUF_NPC2-5 assay. The neurite length at 120 hr is the mean length in um of all neurons (see IUF_NPC3_neuronal_differentiation_120hr) that are identified by the skeletonization algorithm in Omnisphero.Data from the IUF_NPC4_neurite_length_120hr component was analyzed at the endpoint IUF_NPC4_neurite_length_120hr in the positive analysis fitting direction relative to DMSO as the negative control and baseline of activity. Using a type of differentiation reporter, gain or loss-of-signal activity can be used to understand developmental effects.
as §1, with “endpoints. The method is set up for 8 test conditions including 7 compound concentrations and one SC.” for “endpoints.”

Assay [7] can be described thus: IUF_NPC5_oligodendrocyte_differentiation_120hr: Leibniz Research Institute for Environmental Medicine (IUF) 120-hour Oligodendrocyte Differentiation Assay (NPC5) (AID 2284304; active = hit-call score of the fitted dose curve at least 0.9, where 1 is the maximum;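 note: share of O4-positive cells among Hoechst nuclei found by CNN image analysis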). Summed up: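 hNPC spheres, fetal cortex GW 16-19; PDL/laminin, DMEM:F12 3:1 + 1% N2, 37C/5% CO2; 7 concentrations + solvent control, 5 d exposure, half-change day 3. Readout: %O4+ of Hoechst+ nuclei in migration area, CNN classification; DMSO baseline.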

A short description of assay [8]: IUF_NPC4_neurite_area_120hr: Leibniz Research Institute for Environmental Medicine (IUF) 120-hour Neuronal Morphology Assay for Neurite Area (NPC4) (AID 2284305; active = hit-call score of the fitted dose curve at least 0.9, where 1 is the maximum). In a few lines: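 Human fetal neural progenitor spheres (0.3 mm) plated on poly-D-lysine/laminin in N2 differentiation medium, exposed 120 h (7 concentrations, DMSO ≤0.1%, half-medium refresh day 3). Fixed, TUBB3 immunostained; mean neurite area per neuron by Omnisphero skeletonization.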

A short description of assay [9]: IUF_NPC2-5_cytotoxicity_72hr: Cytotoxicity Assessment at 72 hours in the Leibniz Research Institute for Environmental Medicine (IUF) Neural Progenitor Cell Migration and Differentiation Assay for Cytotoxicity (NPC2-5) (AID 2284306; active = hit-call score of the fitted dose curve at least 0.9, where 1 is the maximum;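 note: LDH release into supernatant measured by resorufin fluorescence marking membrane damage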). In a few lines:
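Human fetal primary neural progenitor spheres (0.3 mm) plated on poly-D-lysine/laminin in N2 differentiation medium, exposed from day 0 at 37C. LDH-dependent resazurin-to-resorufin fluorescence in supernatant at 72 h; 7 concentrations, DMSO at most 0.1%.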

Read-out in a further assay: CD69, CD69 (gene 969)
The assay is described as follows: BSK_LPS_CD69: BioMAP Diversity Plus: LPS Assay for CD69 Biomarker Activity (AID 2284303). As to conditions: primary human HUVEC with PBMC. In a few lines:
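Human umbilical vein endothelial cells co-cultured with PBMC under LPS stimulation, chemical exposure 24 h; cell-surface CD69 measured by ELISA and fitted in the positive direction versus DMSO.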

Outcome and AC50 data for 23 molecules are collected here from PubChem BioAssay (EPA / NIEHS).

Records with an inconclusive call do not appear. More than one record can exist for a structure, and the calls need not agree. Active and inactive are the calls of the source. Rule for the calls, unless noted: active = hit-call score of the fitted dose curve at least 0.9, where 1 is the maximum; inactive = score below 0.9.

With `CC(C)(C)c1ccccc1OP(=O)(Oc1ccccc1)Oc1ccccc1`, the result in [1], in assay [3], in assay [4], in assay [5], in [6] and in [8] was inactive. Further, the call in assay [9] was inactive. Besides, the AC50 (commonly the concentration at which the activity in the assay is half-maximal) in assay [2] is 10 µM (active); in [7], 4.35 µM (active).
As to `CO/N=C(/C(=O)OC)c1ccccc1COc1ccccc1C`, the molecule was called inactive in [1], in assay [4], in [6], in assay [8] and in assay [9]. In addition, the AC50 in assay [2] was 22.9 µM (active); in assay [3] it was 21 µM (active); in assay [5], 2.33 µM (active); in assay [7], 13.9 µM (active).
Turning to `OCC(F)(F)OC(F)(F)C(F)(F)OC(F)(F)C(F)(F)OC(F)(F)CO`, the outcome with CD69, CD69 (gene 969) was inactive.
`O=C(O)C=CC(F)(C(F)(F)F)C(F)(F)F`: the result in the assay with CD69, CD69 (gene 969) was inactive.
`CCOP(=S)(OCC)SCSCC`: the outcome in assay [1], in [2], in [3], in assay [4], in assay [5] and in assay [6] was inactive. In addition, the outcome in [7], in assay [8] and in assay [9] was inactive.
Consider `O=S(=O)(F)C(F)(F)C(F)(F)C(F)(F)C(F)(F)C(F)(F)C(F)(F)C(F)(F)C(F)(F)F`, for which the outcome with CD69, CD69 (gene 969) was inactive.
As for `O=P(Oc1ccccc1)(Oc1ccccc1)Oc1ccccc1`, the call in [1], in assay [3], in assay [4], in [5], in [6] and in [7] was inactive. Besides, the molecule was classed as inactive in assay [8] and in [9]. Further, the AC50 in [2] is 11 µM (active).
`CC(O)C(F)(F)C(F)(F)F` (stereo not drawn): the outcome in the assay with CD69, CD69 (gene 969) was inactive.
On the same count and under the same terms, then `OCC(F)(F)OC(F)(F)C(F)(F)OC(F)(F)CO`, with “inactive”.
For the molecule `CCOc1ccc(C(C)(C)COCc2cccc(Oc3ccccc3)c2)cc1`, the molecule was called inactive in [1], in assay [2], in [3], in assay [4], in assay [5] and in assay [6]. The molecule was called inactive in assay [7], in assay [8] and in assay [9].
Regarding `COP(=O)(CCC(=O)NCO)OC`, in the assay with CD69, CD69 (gene 969), the concentration at half-maximal activity (AC50) was 0.15 µM (active) and the outcome was inactive.
In the case of `FC(F)(F)C(F)(C(F)(F)F)C(F)(F)C(F)(F)CC1CO1` (stereo not drawn), in the assay with CD69, CD69 (gene 969), the outcome was inactive.
On to `CCCCC(CC)COP(=O)(Oc1ccccc1)Oc1ccccc1` (stereo not drawn), for which the molecule was classed as inactive in [1], in assay [2], in [3], in [4], in [5] and in [6]. For the same molecule, the molecule was called inactive in assay [7], in assay [8] and in assay [9].
For `O=C(O)C(F)(F)C(F)(F)C(=O)O`, in the assay with CD69, CD69 (gene 969), the outcome was inactive.
On the same count and under the same terms, in the case of `COC(=O)C(F)(F)C(F)(F)OC(F)(C(F)(F)F)C(F)(F)OC(F)=C(F)F` (stereo not drawn) it was “inactive”.
Take `O=C(O)C(F)(OC(F)(F)C(F)(F)C(F)(F)F)C(F)(F)F` (stereo not drawn): the outcome is “inactive” in assay [1]; “inactive” in [2]; “inactive” in [3]; “inactive” in assay [4]; “inactive” in assay [5]; “inactive” in the assay with CD69, CD69 (gene 969). Further, the molecule was called inactive in assay [7] and in assay [9]. Besides, the AC50 was 0.342 µM (active) in assay [6] and 0.338 µM (active) in assay [8].
For `CCCCOCCOP(=O)(OCCOCCCC)OCCOCCCC`, the call in [1], in assay [2], in [3], in assay [4], in [5] and in assay [6] was inactive. In assay [8], the molecule was classed as inactive. The AC50 in [7] was 3.24 µM (active).
Consider `O=S1(=O)OCC2C(CO1)C1(Cl)C(Cl)=C(Cl)C2(Cl)C1(Cl)Cl` (stereo not drawn), for which the result in assay [1], in assay [2], in assay [3], in [4], in assay [5] and in assay [6] was inactive. Besides, the call in [8] and in assay [9] was inactive. The AC50 in assay [7] was 0.403 µM (active).
As for `C=CC(=O)OCC(F)(F)C(F)F`, in the assay with CD69, CD69 (gene 969), the AC50 was 43.8 µM (active) and the outcome was inactive.
For the molecule `O=C(O)C(F)(F)OC(F)(F)C(F)(F)OC(F)(F)F`, the outcome with CD69, CD69 (gene 969) was inactive.
Still for that read-out and setting: then `O=C(O)C(F)(F)OC(F)(F)C(F)(F)OC(F)(F)C(=O)O`, with “inactive”.
Turning to `OCC(F)(F)OC(F)(F)C(F)(F)OC(F)(F)C(F)(F)OC(F)(F)F`, in the assay with CD69, CD69 (gene 969), the AC50 is 6.46 µM (active) and the result was inactive.
As to `NC(=O)C(F)(F)C(F)(F)F`, in the assay with CD69, CD69 (gene 969), the outcome was inactive.
